The campaign covered roughly 290,000 compounds. About 150 (0.052%) were called active.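 Rule for the calls: active = inhibition of at least 50% with at least 30 cells and total cytoplasm GFP at most 10,000,000; inconclusive = under 30 cells or total GFP of 10,000,000 plus; inactive = the rest.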 The list comes from a sample in which actives are over-represented; it also holds similar structures and randomly drawn compounds. Measured potencies and affinities stand elsewhere.
The compounds below were run against G-protein coupled receptor 35 (Homo sapiens) (UniProt Q9HC97) (assay: inhibition of zaprinast-stimulated GPR35 beta-arrestin translocation – imaging, U2OS, beta-arrestin-GFP, zaprinast agonist, primary screen (AID 2058)). Conditions: zaprinast antagonism, at 10 µM, hits give high values.
Chain of G-protein coupled receptor 35 (Homo sapiens) (Q9HC97 whole entry, looked up): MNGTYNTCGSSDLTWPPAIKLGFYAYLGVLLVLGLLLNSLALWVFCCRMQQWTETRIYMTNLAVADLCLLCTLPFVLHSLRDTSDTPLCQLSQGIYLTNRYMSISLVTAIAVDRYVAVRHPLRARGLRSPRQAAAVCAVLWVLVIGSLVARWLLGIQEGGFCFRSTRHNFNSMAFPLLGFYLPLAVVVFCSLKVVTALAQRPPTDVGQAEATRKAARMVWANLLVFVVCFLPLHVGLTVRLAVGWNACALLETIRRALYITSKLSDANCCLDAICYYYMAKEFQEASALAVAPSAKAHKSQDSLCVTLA

Row | SMILES | inhibition
1 | O=S(=O)(Nc1ccc(N=Nc2ccccc2)cc1)c1ccccc1 | -12.2% (inactive)
2 | CC1Cc2ccccc2N1C(=O)CN(C)S(=O)(=O)c1cccc2cccnc12 (stereo not drawn) | -6.9% (inactive)
3 | CCc1ccc(C(C)NC(=O)c2ccc3c(c2)OCO3)cc1 (stereo not drawn) | -12.5% (inactive)
4 | Cc1oc(-c2ccccc2F)nc1CN1CCC(C(=O)NC2CC2)CC1 | -1.6% (inactive)
5 | N#Cc1c(Cl)nc(SCc2ccccc2)nc1-c1ccccc1 | 10.7% (inactive)
6 | CC1Sc2ccc(S(=O)(=O)CCC(=O)NCc3ccc(Cl)cc3)cc2NC1=O (stereo not drawn) | 7.8% (inactive)
7 | CCOc1ccccc1CNc1nnnn1C | 2.8% (inactive)
8 | COC(=O)c1cnn(-c2ccccc2)c1/C=N/NC(=S)Nc1ccc(Cl)cc1 | -10.9% (inactive)
9 | COc1ccc(-c2nnc(-c3ccc(OCC(C)C)cc3)o2)cc1 | 4.6% (inactive)
10 | O=C(CCCN1C(=O)/C(=C/c2ccccc2)SC1=S)Nc1cccc(O)c1 | -8.3% (inactive)
11 | NNC(=O)c1oc2nc(-c3cccs3)cc(-c3ccco3)c2c1N | -11.1% (inactive)
12 | Cc1ccc(C2C3CN(C(C)C)CC=C3C(C#N)=C(N)C2(C#N)C#N)cc1 (stereo not drawn) | 100% (active)
13 | CCOc1cc(N(CC)CC)ccc1/C=C(/C#N)c1nc2ccccc2[nH]1 | 99.9% (active)
14 | CCN1/C(=C/C=C/C=C/c2sc3ccccc3[n+]2CC)Sc2ccccc21 | 58.9% (inactive)
15 | CC1=C(C(=O)Nc2ccc(Cl)cc2C(=O)N2CCC(C(N)=O)CC2)SCCO1 | 16.5% (inactive)
16 | Oc1ccc(-c2sc(Nc3ccccc3)n[n+]2-c2ccc(F)cc2)cc1 | 10.2% (inactive)
17 | CCS(=O)(=O)c1ncc(Cl)c(C(=O)Nc2ccc(S(=O)(=O)N3CCC(C)CC3)cc2)n1 | 27.7% (inactive)
18 | N#C/C(=C\c1ccc(N2CCOCC2)o1)C(=O)NC1CCCCC1 | 8.1% (inactive)
19 | COc1ccc(Cc2nnc(SCC(=O)NC3CCCCC3)n2C)cc1 | 9.8% (inactive)
20 | O=C(CCCN1C(=O)/C(=C\c2cccs2)SC1=S)Nc1ccc(C(=O)O)cc1 | 13.3% (inactive)

Row | SMILES | inhibition
21 | CN1CC=C2C(C#N)=C(N)C(C#N)(C#N)[C@H](c3cccs3)[C@H]2C1 | 39.8% (inactive)
22 | Cc1cccc(N=Cc2cc(Br)cc(Cl)c2O)c1 | -33.9% (inactive)
23 | CCCc1c(O)nc(SCC(=O)NCc2ccco2)[nH]c1=O | -14.7% (inactive)
24 | Cc1c(C(=O)Nc2ccc(Cc3ccncc3)cc2)cccc1[N+](=O)[O-] | -1.8% (inactive)
25 | Cc1ccc2oc(C(=O)Nc3ccc(S(=O)(=O)Nc4ncccn4)cc3)c(C)c2c1 | 18.7% (inactive)
26 | N#C/C(=C/c1ccc(N2CCOCC2)o1)C(=O)NC1CCCCC1 | 9.2% (inactive)
27 | S=c1nc(-c2ccccc2)n(Cc2cccnc2)c2c1CCCC2 | 14.8% (inactive)
28 | O=C(CCCN1C(=O)/C(=C/c2ccco2)SC1=S)Nc1cccc(C(=O)O)c1 | 5.8% (inactive)
29 | CCc1c(C)sc(NC(=O)c2ccco2)c1C(=O)N1CCOCC1 | -15.5% (inactive)
30 | O=C(Nc1ccccc1)C1=C[C@@H](c2csc3ccccc23)C[C@@H](OCc2ccc(CO)cc2)O1 | -24.8% (inactive)
31 | CC1=C(C(=O)Nc2ccccc2C(=O)N2CCC(C)CC2)SCCO1 | -12.3% (inactive)
32 | N=C1/C(=C\c2ccc(-c3ccc(C(=O)O)cc3)o2)C(=O)N=C2SC=C(c3ccccc3)N12 | 43% (inactive)
33 | COc1cc(C(=S)N2CCOCC2)ccc1OC(=O)c1cc([N+](=O)[O-])c(C)c([N+](=O)[O-])c1 | 10.7% (inactive)
34 | Cc1ccc(NC(=O)C(C)Sc2nnc(-c3cccnc3)n2-c2ccccc2)cc1 (stereo not drawn) | -0.8% (inactive)
35 | O=[N+]([O-])c1ccc2[nH]nc(-c3ccccc3)c2c1 | -6.7% (inactive)
36 | CCOC(=O)CC1C(=O)NCCN1c1nc2ccc(C)cn2c(=O)c1/C=C1\SC(=S)N(CC(C)C)C1=O (stereo not drawn) | 21.7% (inactive)
37 | C=CCN1C=CC(=CC=C(C#N)C#N)C=C1 | 29.6% (inactive)
38 | Cc1cccc(Oc2ncnc3onc(C)c23)c1 | -0.9% (inactive)
39 | COc1ccc(-n2c(C)nnc2SCC(=O)N2CCOCC2)cc1 | -0.9% (inactive)
40 | CCSC1=NSC2=NC(=O)/C(=C\c3coc4ccccc4c3=O)C(=N)N12 | 36.4% (inactive)

Row | SMILES | inhibition
41 | COC(=O)CSc1nc2ccc(NC(=O)c3ccccc3C(=O)N3CCOCC3)cc2s1 | -10.4% (inactive)
42 | COc1ccc(/C=C2\SC(=S)N(CCCC(=O)Nc3ccc(C(=O)O)cc3)C2=O)cc1OC | 30% (inactive)
43 | COC(=O)c1cccc(NC(=O)c2nn(C(C)C)c(=O)c3ccccc23)c1 | 25.1% (inactive)
44 | Cn1c(=O)n(CC(=O)N2CCOCC2)c2ccccc21 | -9.9% (inactive)
45 | Fc1ccc(-[n+]2nc(Nc3ccccc3)sc2-c2ccc(OCc3ccccc3)cc2)cc1 | 8.3% (inactive)
46 | COC(=O)c1ccc2c(c1)C(C)(C)C(/C=C/c1ccccc1O)=[N+]2C | 18.9% (inactive)
47 | Cc1cc(C)cc(N=Cc2[nH]c3ccc(Br)c(Cl)c3c2O)c1 | 41% (inactive)
48 | COc1ccc(-c2cc3c(=O)n(CC(=O)NC4CCN(Cc5ccccc5)CC4)ncn3n2)cc1 | 19.6% (inactive)
49 | C=CCn1c(SCC(=O)Nc2ccc(Cl)cn2)nnc1C1CC1 | -2.5% (inactive)
50 | CC(C)(C)CC(C)(C)NC(=S)Nc1ccc(S(=O)(=O)N2CCOCC2)cc1 | -2.7% (inactive)
51 | Cc1cc(C)c(NC(=O)NC2CCCCC2)c(C)c1 | -0.9% (inactive)
52 | CCCOC(=O)c1ccc(Nc2cc(C)nc3ncnn23)cc1 | 11.5% (inactive)
53 | O=S(=O)(Nc1nc2ccccc2s1)c1cc(F)ccc1F | -10.3% (inactive)
54 | O=C(CCN1C(=O)/C(=C/c2cccs2)SC1=S)Nc1ccc(C(=O)O)c(O)c1 | -2.6% (inactive)
55 | CCCCc1nc(SCC(=O)Nc2cccc(Cl)c2)n[nH]1 | -17% (inactive)
56 | Cc1ccc(C)c2c1[nH]c1ccccc12 | 15.5% (inactive)
57 | Cc1noc(C)c1C(=O)OCC(=O)c1c(N)n(CC(C)C)c(=O)n(C)c1=O | -3.5% (inactive)
58 | O=c1c(Cc2ccc(F)cc2)c(O)ccn1Cc1cccc(Cl)c1 | -9.1% (inactive)
